Experimental data taken from PubChem BioAssay (NCATS).
Results filed as inconclusive are left out. A number with no mark means an inactive call. Calls come from the whole dose curve; as a rule, active = well fitted inhibition curve with a large enough effect; inconclusive = small, poorly fitted or top-dose-only effect; inactive = flat fitted curve, though single readings scatter.

Each molecule was assayed on Zika virus NS2B-NS3 protease (assay: Primary screen GU AMC qHTS for Zika virus inhibitors (AID 1347154;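 note: 0% = no-inhibitor control and -100% = no-enzyme control; nearly all actives have a fitted effect of over 70% in size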)). Details: Zika NS2B-NS3 unlinked protease, AMC fluorogenic substrate; series mostly up to 54.1 µM; activity change, negative = inhibition: at the top concentration.
Outline: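 Unlinked Zika NS2B hydrophilic domain–NS3 protease complex at 25 nM in 10 mM Tris-HCl pH 8.0, 0.01% Tween 20, with an AMC peptide substrate. Fluorescence change (340/450 nm) over 15 min at room temperature, normalized to controls, fitted to 4-parameter Hill.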

Row | SMILES | activity change, negative = inhibition [%]
1 | CC=C1C2C=C(C)CC1(N)c1ccc(=O)[nH]c1C2 (centres undefined) | 13.5
2 | O=C1CN2Cc3c(ccc(Cl)c3Cl)N=C2N1 | -0.611
3 | CC(C)c1c(C(=O)Nc2ccccc2)c(-c2ccccc2)c(-c2ccc(F)cc2)n1CC[C@H](O)C[C@@H](O)CC(=O)O | -1.98
4 | C#C[C@]1(O)CC[C@H]2[C@H]3CCc4cc(OC)ccc4[C@H]3CC[C@@]21C | -6.99
